Experimental findings from PubChem BioAssay are described below.

Each structure is given as a SMILES string. Activity calls are given as the source filed them.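 The calls were made as follows: active = inhibition above the hit cutoff set in the earlier primary screen (cut at about 27% in these data); inactive = the rest.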

The target in this test is Protein phosphatase methylesterase 1 (Homo sapiens) (UniProt Q9Y570). Put plainly: human PME-1 methylesterase inhibition confirmation – biochemical, fluorescence polarization, FP-Rh probe, triplicate (AID 2171).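 Also: 0% = enzyme with DMSO and 100% = wells lacking PME-1.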 Particulars: recombinant PME-1, FP-Rh probe fluorescence polarization; at 5.9 µM; active compounds read high.
Sequence of Protein phosphatase methylesterase 1 (Homo sapiens) (Q9Y570 whole entry, looked up): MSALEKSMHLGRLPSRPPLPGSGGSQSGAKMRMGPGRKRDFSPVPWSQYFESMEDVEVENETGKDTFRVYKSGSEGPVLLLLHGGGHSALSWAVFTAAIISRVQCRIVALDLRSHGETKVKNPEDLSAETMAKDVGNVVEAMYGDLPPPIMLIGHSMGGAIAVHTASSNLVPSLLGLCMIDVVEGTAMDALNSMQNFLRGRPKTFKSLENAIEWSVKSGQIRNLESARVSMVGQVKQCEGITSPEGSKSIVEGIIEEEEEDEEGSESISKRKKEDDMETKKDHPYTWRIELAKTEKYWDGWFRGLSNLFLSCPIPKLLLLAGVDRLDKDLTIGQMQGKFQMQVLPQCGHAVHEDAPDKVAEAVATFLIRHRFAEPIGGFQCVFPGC
One may read the inhibition as the drop in the measured response relative to a control, in per cent. `Cc1c(O)ccc(/C(Cc2ccc3ccccc3n2)=N\O)c1O`: the inhibition was 53.5% (active). For the molecule `CCc1ccc2[nH]c(O)c(N=NC3=NC(=O)CS3)c2c1`, the inhibition was 44% (active). For the molecule `Cc1[nH]c2c(C(=O)N3CCCC(CCC(=O)NCc4ccccc4F)C3)cccc2c1C` (stereo not given), the inhibition was 39.7% (active). Take `Cc1cc(O)ccc1N=Cc1c(C(F)(F)F)[nH][nH]c1=O`: the inhibition is 12.2% (inactive). In the case of `CC1=Nc2ccccc2/C1=C/c1sc(=N)n(-c2nccs2)c1O`, the inhibition was 40.4% (active).

Regarding `Cc1cccc2c(N=O)c(O)[nH]c12`, the inhibition is 54.3% (active). Take `Cc1cc(N)ccc1-n1c(C)ccc1C`: the inhibition is 6.22% (inactive). As for `CCc1ccc(S(=O)(=O)/N=C2\C=C(Nc3cccc(C(=O)O)c3)C(=O)c3ccccc32)cc1`, the inhibition is 38.4% (active). For `CCCCN(CCCC)CCNC(=O)c1cn(CC)c2ccc(S(=O)(=O)N(C)C3CCCCC3)cc2c1=O` the value was 85% (active). For `O=C(O)c1ccc(N/N=C/c2ccc(OC(=O)c3cccc(Cl)c3)cc2)cc1`, the inhibition is 37% (active). Consider `CCOC(=O)N1CC=C2C(C#N)=C(N)C(C#N)(C#N)[C@H](c3ccc(OC(C)C)c(OCC)c3)[C@H]2C1`, for which the inhibition was 41.6% (active). `Cc1c2cc(O)c(=O)cc-2oc2cc(O)c(O)cc12`: the inhibition was 143% (active).

For `CCc1ccc2nc3sc(C(=O)Nc4nnc(CC)s4)c(N)c3cc2c1`, the inhibition is 57.6% (active).

For the molecule `N#Cc1ccc(Nc2nc(-c3ccc(O)cc3O)cs2)cc1C(F)(F)F`, the inhibition is 51.9% (active).

As to `Cc1c(C(=O)OC/C(O)=C(\C#N)c2nc3ccccc3[nH]2)oc2ccccc12`, the inhibition was -5.29% (inactive).

`Nc1ccc2nc(-c3cccc(-c4nc5ccc(N)cc5[nH]4)c3)[nH]c2c1`: the inhibition was 94.1% (active).

For the molecule `COC(=O)/C(=C(O)\C=C\c1ccccc1[N+](=O)[O-])c1nc2ccccc2[nH]1`, the inhibition is 21.9% (inactive). For `CCOc1ccc(N=Nc2c(=O)[nH]n3c(=O)c4c([nH]c23)CCCC4)cc1` the value was 24.8% (inactive); for `Nc1cc(Cl)nc(N/N=C/c2c(O)ccc3ccccc23)n1`, 21.6% (inactive); for `CCOC(=O)Cc1csc(NC(=O)c2sc3nc4c(C)cc(C)cc4cc3c2N)n1`, 23.4% (inactive). Next, `COc1ccc2nc(-n3c(O)c(C4=c5ccccc5=NC4=O)[nH]c3=S)sc2c1`: 45.8% (active); `Cc1ccc(S(=O)(=O)/N=C2/C=C(Sc3ncn[nH]3)C(=O)c3ccccc32)c(C)c1`: 49.6% (active).

`N#C/C(=C\c1ccc(O)c(O)c1)C(=O)Nc1cccc2ncccc12`: the inhibition was -29.9% (inactive). For `O=C(O)c1ccc(N=Nc2c(O)[nH]c3cc(Cl)ccc23)cc1` the value was 116% (active). Turning to `COc1cc(OC)cc(-c2nnc(Nc3nc4c(F)cccc4s3)o2)c1`, the inhibition is 56.2% (active).

With `CCOC(=O)/C(=N\Nc1ccc(Cl)cc1)c1csc(Nc2ccccc2)n1`, the inhibition is 14.4% (inactive). For `CC(=O)Cc1cc(O)c2ccccc2c1OC(=O)c1ccc(Br)cc1`, the inhibition was 24.8% (inactive). Consider `N#CC(C#N)=NNc1ccc(S(=O)(=O)N2CCCCC2)cc1`, for which the inhibition was 14.8% (inactive). For `Oc1ccc(C2Nc3cccc4cccc(c34)N2)c(O)c1` the value was 21.4% (inactive); for `CCOc1cccc(CNc2ccc(O)cc2)c1OCc1ccccc1Cl`, 6.79% (inactive).

Regarding `CCOC(=O)c1c2c3c(cccc3n(C)c1=O)C(=O)c1ccccc1-2`, the inhibition was 21% (inactive). Take `C=CCn1c(O)c(N=Nc2ccccc2O)c2ccccc21`: the inhibition was 29.2% (active). Next, `COc1ccc(N=Nc2nc3ccc(Br)cc3n2C)cc1`: 29.7% (active); `N=c1oc2cc(O)ccc2cc1C(=O)Nc1nc2ccccc2s1`: 25.7% (inactive).

As for `Cc1ccc2cc(C#N)c(SCc3nnc(-c4ccccc4[N+](=O)[O-])o3)nc2c1`, the inhibition was 25.1% (inactive). For `CCC(C)Nc1nc(N)c([N+](=O)[O-])c(Nc2cc(OC)ccc2OC)n1` (stereo not given), the inhibition is 34.5% (active). Next, `Oc1ccccc1C1Nc2cccc3cccc(c23)N1`: 24.4% (inactive); `Cc1cccc2c(N=Nc3ccc(S(=O)(=O)Nc4cccc(Cl)c4)cc3[N+](=O)[O-])c(O)[nH]c12`: -12.3% (inactive); `O=C1[C@@H]2Cc3c([nH]c4ccccc34)C(c3ccccc3)N2C(=O)CN1C1CC1` (stereo not given in full): 5.42% (inactive). Regarding `COc1cccc(CNC(=O)CCCc2cn(C)c3ccccc23)c1`, the inhibition was 6.78% (inactive).
